# Source: PubChem BioAssay
# Shown are actives, neighbours in structure and some others; about 3.6% of the full set was active somewhere.
# MazF activator: MazEF (E. coli) toxin RNase activation; FAM/BHQ RNA-DNA oligo cleavage fluorescence, 5 h; activation, % at 20 µM; actives 0.32% (n = 350,000); in the data active means activation above about 50%
# Target sequence (P0AE70 whole entry, looked up): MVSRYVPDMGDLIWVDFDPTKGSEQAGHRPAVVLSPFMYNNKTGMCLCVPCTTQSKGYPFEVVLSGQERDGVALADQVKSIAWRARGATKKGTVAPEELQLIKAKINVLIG
# Bead autofluor: compound fluorescence in toxin protease inhibitor counterscreen; fluorescence intensity (no concentration beside the values); actives 3.1% (n = 360,000); AID 624483; compound autofluorescence counterscreen, microsphere flow cytometry; stronger effect = higher value; in the data active means fluorescence intensity above about 16000; inconclusive means no clear call, values can overlap the other calls
# Anthrax LF prot: blocks Bacillus anthracis lethal factor protease; P15917; multiplex microsphere protease cleavage assay, LF; inhibition, % at 10 µM; actives 0.12% (n = 360,000); AID 588501; further: plate controls were buffer without enzyme for full effect and enzyme alone for no effect
# BoNT-F LC inh: inhibitors of Botulinum neurotoxin F light chain protease | Multiplex microsphere protease cleavage assay, flow cytometry | inhibition, % at 10 µM | actives 0.22% (n = 360,000) | AID 588497; in the data active means inhibition above about 35%, passing the limit was not always enough; inconclusive means no clear call, values can overlap the other calls; further: plate controls were buffer without enzyme for full effect and enzyme alone for no effect
# BoNT A protease: BoNT A light chain protease inhibition; multiplex microsphere protease substrate cleavage, flow cytometry; inhibition, % at 10 µM; actives 0.17% (n = 360,000); AID 588499; further: plate controls were buffer without enzyme for full effect and enzyme alone for no effect
# An asterisk follows results filed as active; ? = inconclusive; . = no result given. Unless noted, no stated cut-off is given here; in the data, active means inhibition above about 30%; inconclusive means no clear call, values can overlap the other calls; inactive means below that.
SMILES,MazF activator,Bead autofluor,Anthrax LF prot,BoNT-F LC inh,BoNT A protease
CCCCCCCC(=O)NNC(=O)c1ccc([N+](=O)[O-])cc1,4,24645*,-2,-5,-4
COc1cc2c(C(=O)N3CCN(c4cccc(Cl)c4)CC3)cn(CC(C)C)c(=O)c2cc1OC,0,4262,7,38*,3
O=S(=O)(c1ccc(-c2csc(-c3cccnc3)n2)cc1)N1CCCCC1,0,22447*,-4,-2,0
CNC(=O)c1cc2cccc(OC)c2oc1=O,-16,2469,1,-9,0
COc1ccc(N2C(=O)CSC23C(=O)N2c4c(cccc43)C(C)=CC2(C)C)cc1 (centres undefined),-8,16577*,-4,-4,-1
CCOc1cc(C2c3c(oc4cc(C)c(Cl)cc4c3=O)C(=O)N2Cc2ccco2)ccc1O (centres undefined),-5,21623*,-9,-3,-1
COc1ccc(C(=O)Oc2c(CN3CCOCC3)cc(Cl)c3cccnc23)cc1,-3,3186,0,-8,-1
CCCc1[nH]nc2c1C(c1cc(OC)ccc1F)C(C#N)=C(N)O2 (centres undefined),-2,18896*,-9,4,4
Fc1ccc(NC(=S)N/N=C/c2cccc(Br)c2)c(F)c1,0,20663*,0,-4,?
CCOC(=O)c1nn(-c2ccc(Br)cc2)cc1C(=O)c1cccc2ccccc12,-9,20527*,2,-4,-2
CCc1nc(-c2cc3ccc(C)cc3[nH]c2=O)no1,10,9970,2,-1,0
COc1ccc(C(=O)NC(=O)COC(=O)C2CC2C)cc1 (centres undefined),-3,?,2,-16,-4
CC(C)(C)Cc1c(-c2cccc(Br)c2)nc2ccc(Cl)cn12,.,5239,-9,-25,2
O=C(CN1CCOCC1)Nc1cccc(Cl)c1Cl,-4,23826*,1,-9,?
CCOc1ccccc1N1CCN(Cc2cccc(OC)c2O)CC1,-3,17870*,-3,-11,?
CCCCn1c(=O)[nH]c(=O)c2c1nc(-c1cccc(OC)c1)n2C,-36,4241,-7,-25,-6
O=C(CSc1ncn(-c2ccccc2)n1)Nc1ccc2c(c1)OCCO2,7,24180*,0,-2,-1
C=CCONC(=O)c1cc(OCC(F)(F)F)ccc1OCC(F)(F)F,8,24141*,-2,-3,-3
O=[N+]([O-])c1ccc(N/N=C/c2ccccc2)c(F)c1,234*,2652,2,-3,1
CCCCC(CC)C(=O)NCCc1ccc(S(N)(=O)=O)cc1 (centres undefined),-1,23826*,-2,-1,0
Cc1cccn2c(=O)nc(SCC(=O)NCc3ccc4c(c3)OCO4)nc12,0,6387,3,-3,-2
COc1ccc(CC(=O)NCCc2ccc(S(N)(=O)=O)cc2)cc1,4,19944*,1,3,?
Nc1c(C(=O)NCc2ccc(Cl)cc2)sc2nc3c(c(C(F)(F)F)c12)CCC3,-20,15715,1,6,6
Cn1c(NC(=O)c2ccco2)c(-c2ccccc2)c(=O)c2ccccc21,2,8467,-3,-4,0
CC(C)CN1C(=O)NC2(CCCc3ccccc32)C1=O (centres undefined),-4,5425,-3,2,0
SMILES,MazF activator,Bead autofluor,Anthrax LF prot,BoNT-F LC inh,BoNT A protease
O=C(O)C1(Cc2nc3ccccc3[nH]2)CCCC1,-12,2927,2,10,-2
COc1cccc(OC)c1C(=O)Nc1ccccc1C(=O)N1CCCCCC1,3,4960,0,-8,1
CCN(CC)C(=O)C1=C(C)N(Cc2ccc(OC)cc2)C(=O)C(CC(=O)NC2CCCCC2)C1 (centres undefined),5,3699,-2,3,0
Cc1cccc(CSc2nc3c(c(=O)[nH]2)CCC3)c1,-9,2569,-2,-8,0
COc1ccc(NC(=O)NNC(=O)c2ccc3ccccc3c2O)c(OC)c1,-3,5195,-2,4,0
CCNC(=O)C1(C)CCN(C(=O)c2c(F)cccc2F)C1 (centres undefined),.,4147,0,1,0
CC(=O)Nc1ccc(-c2nnc(SCc3c(C)cc(C)cc3C)n2C)cc1,7,23890*,0,-3,0
COc1cccc(-c2cc(C(=O)Nc3ccc(OC)c(OC)c3)no2)c1,-2,19835*,-1,1,1
CCOC(=O)C(O)(c1ccc(NC(=O)NC2CCCCC2)cc1)C(F)(F)F (centres undefined),-7,23646*,-1,-1,1
CCOc1cc(C)nc(Oc2ccc(=O)[nH]n2)n1,5,23697*,-4,2,?
Cc1ccc(CS(=O)(=O)CCC(=O)NCCN(C)Cc2ccccc2)cc1,3,23874*,-1,-1,0
COc1cc(-c2c(C#N)c(N)nc3c2CCCC3)cc(OC)c1OC,11,7913,-1,5,3
N=C(N)c1ccc(/C=C/c2ccc(C(=N)N)cc2O)cc1,60*,5204,-6,?,?
Cc1cc(N2CCN(c3ccccc3)CC2)nc(N)n1,-1,20567*,1,-2,?
CCn1c(CSc2nc3ccccc3s2)nnc1SCC(=O)OC(C)(C)C,-1,16941*,-2,-6,-3
COc1cc(NC(=O)COc2ccc(-n3ccnc3)cc2)cc(OC)c1,2,3882,5,3,0
COc1ccc(CCNC(=O)c2cnn(-c3ccc(C)c(C)c3)c2NC(=O)c2ccco2)cc1OC,-4,22833*,-1,6,?
c1ccc(-c2noc(CSc3nnnn3C3CCCCC3)n2)cc1,-11,20752*,-2,-3,-1
O=C(CCCn1c(=S)[nH]c2ccsc2c1=O)NCc1ccco1,-1,19127*,-4,2,1
COc1ccccc1C(=O)Nc1sc2c(c1C(N)=O)CCCC2,-22,3253,0,-4,-2
C=CCn1c(CNC(=O)c2ccco2)nnc1SCC(=O)N1c2ccccc2Sc2ccccc21,1,18468*,-17,14,11
O=C(c1ccco1)N1CCN(C(=O)c2nn3cccnc3c2Cl)CC1,-2,22749*,-1,-1,0
CCC(c1nnc(SCC(=O)Nc2ccc(NC(C)=O)cc2)n1Cc1ccccc1)N(C)C (centres undefined),1,5161,3,0,1
COc1ccc(S(=O)(=O)N2Cc3ccccc3CC2C(=O)Nc2nccs2)cc1OC (centres undefined),11,3663,0,8,0
CN(CC(=O)O/N=C(\N)c1ccccn1)S(=O)(=O)c1ccccc1,5,19036*,-5,1,3
COc1ccccc1CC(=O)Nc1ccc([N+](=O)[O-])cc1O,-23,4835,0,2,0
CCOC(=O)N1CCN(c2cc3nccnc3cc2F)CC1,-5,22764*,0,-6,?
CCOC(=O)Nc1ccc(Oc2ccccc2)cc1,5,24151*,-2,-4,-3
